# Results as given in PubChem BioAssay (Tox21).
# Results filed as inconclusive are left out. Where a call stands in place of a potency, no number is given. The source made the active and inactive calls. Unless noted, calls come from the whole dose curve; as a rule, active = well fitted curve in the direction sought with a large enough effect in the repeat runs; inconclusive = weak or mixed curves; inactive = no such curve, though single readings can be large; an effect the other way counts as inactive or inconclusive.
# Experiments:
# [1] = target: Retinoic acid receptor RXR-alpha (Homo sapiens) (UniProt P19793); experiment: qHTS assay to identify small molecule agonists of the RXR signaling pathway (AID 1159527; calls by dose curve; note: nearly all actives have a fitted effect of over 35% in size)
# Sequence of Retinoic acid receptor RXR-alpha (Homo sapiens) (P19793 whole entry, looked up): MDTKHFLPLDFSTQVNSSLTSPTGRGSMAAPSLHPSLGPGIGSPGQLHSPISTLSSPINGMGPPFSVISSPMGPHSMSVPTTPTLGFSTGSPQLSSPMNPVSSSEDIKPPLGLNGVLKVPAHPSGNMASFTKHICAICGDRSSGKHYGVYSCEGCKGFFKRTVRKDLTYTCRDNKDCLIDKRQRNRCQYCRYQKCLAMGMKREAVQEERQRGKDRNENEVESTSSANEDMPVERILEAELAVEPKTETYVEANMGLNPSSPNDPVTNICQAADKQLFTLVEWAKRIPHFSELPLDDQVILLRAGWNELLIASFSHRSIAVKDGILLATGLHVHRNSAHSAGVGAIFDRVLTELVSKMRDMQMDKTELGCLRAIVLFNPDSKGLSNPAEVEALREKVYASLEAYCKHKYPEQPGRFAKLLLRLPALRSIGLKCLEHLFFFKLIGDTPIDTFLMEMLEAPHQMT
# Summary of the method: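 Reporter activation is measured as beta-lactamase activity via FRET substrate cleavage (emission 460/530 nm) in HEK 293T cells expressing an RXR-alpha-driven bla construct, following 16 hr compound exposure at 37 C.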
# [2] = qHTS assay to identify small molecule agonists of the RXR signaling pathway - cell viability counter screen (AID 1159529); note: series mostly up to about 77 µM; nearly all actives have a fitted effect of over 50% in size
# Summary of the method: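 Tox21 10K compounds were tested for cytotoxicity against GeneBLAzer RXR-alpha HEK 293T cells grown in 2% charcoal-stripped FBS. Exposure lasted 16 hr at 37 C, 5% CO2; viability read by CellTiter-Glo luminescence.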
# [3] = qHTS assay to identify small molecule antagonists of the retinoid acid receptor (RAR) signaling pathway - cell viability counter screen (AID 1159551); note: nearly all actives have a fitted effect of over 35% in size
# Summary of the method: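 Luminescent ATP quantitation (CellTiter-Glo) gave cell viability in C3RL4 cells exposed to test chemicals for 6 h at 37 C alongside 1 uM final retinol.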
# [4] = qHTS assay to identify small molecule antagonists of the retinoic acid receptor (RAR) signaling pathway (AID 1159552; note: nearly all actives have a fitted effect of over 50% in size)
# Summary of the method: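 Overnight-plated C3RL4 reporter cells get compound, then retinol to 1 uM final; plates sit 6 hr at 37 C, 5% CO2. A luciferase reagent is added and light output recorded after 30 min at room temperature.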
# [5] = qHTS assay to identify small molecule agonists of the retinoic acid receptor (RAR) signaling pathway (AID 1159553); note: potency is the fitted concentration of half-maximal effect
# Summary of the method: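 Luminescence from a RARE-driven luciferase reporter in C3RL4 cells served as the read-out, measured after 30 min with detection reagent at room temperature. Compounds in DMSO were applied for 6 hr at 37 C following overnight seeding.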
# [6] = qHTS assay to identify small molecule antagonists of the estrogen related receptor (ERR) signaling pathway - cell viability counter screen (AID 1224818);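 note: series mostly up to about 46 µM; viability measured after 17.5 h of compound exposure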
# Summary of the method: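 Multiplexed counter screen to separate cytotoxic compounds from true ERR modulators. ERR cells received DMSO-dissolved compounds after a 6 h pre-incubation, were exposed 17.5 h at 37 C, then assayed with CellTiter-Fluor fluorescence.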
# [7] = qHTS assay to identify small molecule antagonists of the estrogen related receptor (ERR) signaling pathway (AID 1224819;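 note: luminescence from an ERR-driven luciferase reporter measured with One-Glo reagent; series mostly up to about 46 µM; nearly all actives have a fitted effect of over 50% in size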)
# Text: National Center for Advancing Translational Sciences [NCATS]
# NIH Chemical Genomics Center [NCGC]
# U.S. Environmental Protection Agency [EPA]
# National Institutes of Environmental Health Sciences [NIEHS]
# National Toxicology Program [NTP]
# U.S. Food and Drug Administration [FDA]
# Estrogen related receptors (ERRs), the first orphan nuclear receptors discovered, play an important role in the control of cellular energy metabolism. ERRs are required for high-energy production in response to the environmental challenges. ERR-alpha was also identified as an adverse marker for breast cancer progression; ERR-alpha-positive tumors have a poor prognosis. To screen and to identify environmental compounds that perturb the ERR signaling pathways could provide valuable information for potential therapeutic or preventive measures in the treatment of metabolic disease. For identifying ERR antagonists, ERR cell line (provided by NTP) has been used to screen LOPAC library.
# Tox21 Assay Protocol Summary:
# The ERR cells were dispensed at 2,000 cells/5 ul/well in 1536-well white plates using a Multidrop dispenser. After the assay plates were incubated at a 37 C/5% CO2 incubator for 6 hours, 23 nL of compounds dissolved in DMSO, positive and negative controls or DMSO only was transferred to the assay plate by a pin tool. The plates were incubated at 37 C for 18 hours. 4 ul/well of One-Glo reagent was added into the assay plates using a Flying Reagent Dispenser. After 30 min incubation at room temperature, the luminescence intensity in the plates was measured using a ViewLux plate reader.
# [8] = qHTS assay to identify small molecule agonists of the estrogen related receptor (ERR) signaling pathway (AID 1224820)
# Summary of the method: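 Quantitative HTS of the LOPAC library used NTP ERR reporter cells treated 18 h at 37 C. Signal is luminescence after One-Glo addition and a 30 min room-temperature incubation.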
# [9] = test system: estrogen-related receptor alpha (ERRalpha) with PGC-1alpha coactivator, human; experiment: qHTS assay to identify small molecule antagonists of the estrogen related receptor signaling pathway with the pleiotropic PPARgamma coactivator (PGC) (AID 1224821; calls by dose curve;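 note: series mostly up to about 46 µM; lower luminescence signal means antagonism of PGC/ERR signalling; nearly all actives have a fitted effect of over 50% in size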)
# Summary of the method: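 Quantitative HTS for antagonism: PGC/ERR cells received compounds after 6 h attachment and were incubated 18 h at 37 C, with luminescence (One-Glo) as the endpoint.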
# [10] = qHTS assay to identify small molecule antagonists of the estrogen related receptor signaling pathway with the pleiotropic PPARgamma coactivator (PGC) cell viability counter screen (AID 1224822;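 note: series mostly up to about 46 µM; viability read after 17.5 h compound exposure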)
# Summary of the method: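 Cells: PGC/ERR, 2,000/well, 1536-well format. Pre-incubation 6 h, 37 C/5% CO2. Compound exposure 17.5 h, 37 C. Detection: CellTiter-Fluor, 30 min, fluorescence.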
Compound,Potency [1],Potency [2],Potency [3],Potency [4],Potency [5],outcome [6],outcome [7],outcome [8],outcome [9],outcome [10]
CON(C)C(=O)Nc1ccc(Br)c(Cl)c1,inactive,inactive,inactive,inactive,21.7 µM (active),–,–,–,–,–
CCCC[N+](=O)[O-],inactive,inactive,inactive,inactive,inactive,–,–,–,–,–
O=C(NC(=O)c1c(F)cccc1F)Nc1cc(Cl)c(F)c(Cl)c1F,inactive,inactive,inactive,inactive,inactive,–,–,–,–,–
C/C=C/CC#N,inactive,inactive,inactive,inactive,inactive,–,–,–,–,–
O=P(O)(O)c1ccccc1,inactive,inactive,inactive,inactive,inactive,–,–,–,–,–
CCC1(CC)C(=O)C=CNC1=O,inactive,inactive,inactive,inactive,inactive,–,–,–,–,–
CC(C)NCC(O)c1ccc([N+](=O)[O-])cc1 (stereo not drawn),inactive,inactive,inactive,inactive,inactive,–,–,–,–,–
CC(C)N(Cc1ccccc1)C(=O)C(C)(C)C,inactive,inactive,inactive,inactive,inactive,–,–,–,–,–
C[C@@H](N)[C@@H](O)c1ccccc1,inactive,inactive,inactive,inactive,inactive,–,–,–,–,–
NCCOS(=O)(=O)O,inactive,inactive,inactive,inactive,inactive,–,–,–,–,–
CC1N=C(N)OC1c1ccccc1 (stereo not drawn),inactive,inactive,inactive,inactive,inactive,–,–,–,–,–
CCCC(C)C1(CC)C(=O)N=C(S)NC1=O (stereo not drawn),inactive,inactive,inactive,inactive,inactive,–,–,–,–,–
CC(Cc1ccccc1)NCCCCl (stereo not drawn),inactive,inactive,inactive,inactive,inactive,–,–,–,–,–
CC(Cl)(Cl)Cl,inactive,inactive,inactive,inactive,inactive,–,–,–,–,–
C#CC(C)(C)O,inactive,inactive,inactive,inactive,inactive,–,–,–,–,–
CCN1CCCC1CNC(=O)C(O)(c1ccccc1)c1ccccc1 (stereo not drawn),inactive,inactive,inactive,inactive,inactive,–,–,–,–,–

Compound,Potency [1],Potency [2],Potency [3],Potency [4],Potency [5],outcome [6],outcome [7],outcome [8],outcome [9],outcome [10]
OP(O)c1ccccc1,inactive,inactive,inactive,inactive,inactive,–,–,–,–,–
CCCCCCCCSC(=O)Oc1cc(Cl)nnc1-c1ccccc1,inactive,inactive,inactive,inactive,inactive,–,–,–,–,–
C=CC(=O)OCCN(C)C,inactive,inactive,inactive,inactive,inactive,–,–,–,–,–
N=C(N)[Se],inactive,inactive,inactive,inactive,inactive,–,–,–,–,–
C[C@]12C=CC(=O)C=C1CC[C@@H]1[C@@H]2CC[C@@]2(C)[C@H]1CC[C@]2(C)O,inactive,inactive,inactive,inactive,inactive,–,–,–,–,–
C=CCC1(C(C)CC)C(=O)NC(=O)NC1=O (stereo not drawn),inactive,inactive,inactive,inactive,inactive,–,–,–,–,–
CC[C@@H](CO)NC(=O)[C@@H]1C=C2c3cccc4c3c(cn4C)C[C@H]2N(C)C1,inactive,inactive,inactive,inactive,inactive,inactive,inactive,inactive,inactive,inactive
CC(C)(C)C(=O)C(Cl)Cl,inactive,inactive,inactive,inactive,inactive,–,–,–,–,–
CCCN1CCC[C@@H]2Cc3[nH]ncc3C[C@H]21,inactive,inactive,inactive,inactive,inactive,inactive,inactive,inactive,inactive,inactive
CCC(C(N)=O)N1CCCC1=O (stereo not drawn),inactive,inactive,inactive,–,inactive,–,–,–,–,–
CCC1(c2ccccc2)CCC(=O)NC1=O (stereo not drawn),inactive,inactive,inactive,inactive,inactive,–,–,–,–,–
Cc1ccc2cc(C)ccc2c1,inactive,inactive,inactive,inactive,inactive,–,–,–,–,–
NNC(N)=O,inactive,inactive,inactive,inactive,–,inactive,–,–,–,inactive
C=C(C)[C@H]1CN[C@H](C(=O)O)[C@H]1CC(=O)O,inactive,inactive,inactive,inactive,inactive,inactive,–,–,–,inactive
CCCN1CCC[C@@H]2Cc3nc(N)ncc3C[C@H]21,inactive,inactive,inactive,inactive,–,inactive,inactive,inactive,inactive,inactive
NCC1(CC(=O)O)CCCCC1,inactive,inactive,inactive,inactive,inactive,inactive,–,–,–,inactive
